Test results published in PubChem BioAssay AID489028 (Sanford-Burnham Center for Chemical Genomics, 2010).
The whole screen tested about 10,000 compounds, of which about 5,600 (56%) were called active. The set was probably picked from earlier hits. A selection follows. Unmarked numbers belong to inactive results. Rule as the data show it: active = inhibition above about 40%; inactive = the rest.

What follows are compounds tested against Protein Mdm4 (Homo sapiens) + E3 ubiquitin-protein ligase Mdm2 (Homo sapiens) (UniProt O15151+Q00987) (assay: inhibition of human Mdm2/MdmX pairing – luminescence, single concentration, confirmation (AID 489028)). Conditions: Mdm2-MdmX binding, luminescent assay; at 8 µM; hits give high values.
Protein Mdm4 (Homo sapiens) + E3 ubiquitin-protein ligase Mdm2 (Homo sapiens), sequence (O15151 whole entry, looked up): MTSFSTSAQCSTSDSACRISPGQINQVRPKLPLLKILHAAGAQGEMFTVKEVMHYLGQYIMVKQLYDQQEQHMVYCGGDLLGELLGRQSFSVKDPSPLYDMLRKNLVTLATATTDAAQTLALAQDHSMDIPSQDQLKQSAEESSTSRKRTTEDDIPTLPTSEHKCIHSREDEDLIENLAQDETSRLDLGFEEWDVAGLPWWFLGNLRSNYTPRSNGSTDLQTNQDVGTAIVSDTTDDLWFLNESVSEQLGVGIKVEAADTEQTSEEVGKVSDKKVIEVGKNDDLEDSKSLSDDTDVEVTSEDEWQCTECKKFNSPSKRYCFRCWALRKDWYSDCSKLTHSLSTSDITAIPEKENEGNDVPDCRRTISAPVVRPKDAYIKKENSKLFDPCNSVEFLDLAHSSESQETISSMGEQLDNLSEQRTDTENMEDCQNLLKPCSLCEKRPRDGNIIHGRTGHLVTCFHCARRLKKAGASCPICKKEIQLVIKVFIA
Protein Mdm4 (Homo sapiens) + E3 ubiquitin-protein ligase Mdm2 (Homo sapiens), sequence (Q00987 whole entry, looked up): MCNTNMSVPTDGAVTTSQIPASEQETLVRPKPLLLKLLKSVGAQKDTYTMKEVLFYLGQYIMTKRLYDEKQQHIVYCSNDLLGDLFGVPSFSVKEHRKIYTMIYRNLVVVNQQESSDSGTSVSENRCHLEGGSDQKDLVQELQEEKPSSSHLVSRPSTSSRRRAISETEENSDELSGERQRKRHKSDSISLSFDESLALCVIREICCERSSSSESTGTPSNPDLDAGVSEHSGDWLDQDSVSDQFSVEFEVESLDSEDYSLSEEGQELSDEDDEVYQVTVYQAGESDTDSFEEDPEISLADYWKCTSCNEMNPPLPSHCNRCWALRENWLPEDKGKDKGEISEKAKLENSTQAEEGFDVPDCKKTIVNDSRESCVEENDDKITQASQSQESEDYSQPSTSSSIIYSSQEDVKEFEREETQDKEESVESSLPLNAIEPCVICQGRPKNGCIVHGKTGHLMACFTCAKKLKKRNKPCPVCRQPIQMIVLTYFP

| Compound | inhibition |
| --- | --- |
| CC(Nc1nc(C(F)(F)F)nc2ccccc12)c1cccs1 (stereo unspecified) | 50.4% (active) |
| CCOc1ccccc1NC(=O)Cn1nnc(C(=O)NCc2cccs2)c1N | 52.7% (active) |
| Cc1ccsc1C(=O)OCC(=O)c1cc(C)n(CC2CCCO2)c1C (stereo unspecified) | 94.5% (active) |
| CS(=O)(=O)c1ccc2nc(NC(=O)c3ccc(N4CCCC4=O)cc3)sc2c1 | 7.9% |
| COc1cccc(/C=N/Nc2cc(C)nc(-c3ccccc3O)n2)c1O | 93.8% (active) |
| CCOC(=O)c1c(-c2ccc(C)cc2)csc1/N=C(\C)C1=C(O)c2ccccc2C1=O | 28.7% |
| Cc1ccc(OCC(O)CN2CCN(CC(O)COc3ccc(C)cc3Cl)CC2)c(Cl)c1 (stereo unspecified) | 35.6% |
| Nc1nonc1-n1nnc(C(=O)N/N=C/c2ccccc2O)c1CN1CCCC1 | 33.8% |
| O=[N+]([O-])c1cc(S(=O)(=O)Nc2cccc(Cl)c2)ccc1N=Nc1c(O)[nH]c2ccccc12 | 5.3% |
| Cc1ccc(OCCOCCOc2ccc(Br)cc2/C=N\NC(=O)c2ccncc2)cc1 | 68% (active) |
| O=C(Nc1ccccc1Cl)/C(Cl)=C(\Cl)S(=O)c1ccccc1 (stereo unspecified) | 100% (active) |
| Cc1cccn2c(=O)c3cc(C(=O)NCCN4CCOCC4)c(=N)n(Cc4cccnc4)c3nc12 | 49.2% (active) |
| Cc1cc(C(=O)CCl)c(C)n1CC1COc2ccccc2O1 (stereo unspecified) | 15.6% |
| COc1ccc2[nH]c(=O)c(CN(Cc3cccnc3)S(=O)(=O)c3ccccc3F)cc2c1 | 57.4% (active) |
| O=C(Nc1ccncc1)c1c(F)cccc1F | 61.9% (active) |
| COc1ccc(Nc2ncnc3ccc(Br)cc23)c(OC)c1 | 74% (active) |
| O=C(Nc1ccc2c(c1)OCCO2)C1CCCC1 | 69.3% (active) |
| Cc1ccc(-n2[nH]c(C)c(/C=N/NC(=O)c3cccc([N+](=O)[O-])c3)c2=O)cc1C | 82.2% (active) |
| O=C(CCCN1C(=O)/C(=C\c2ccco2)SC1=S)Nc1cccc2ccccc12 | 94.5% (active) |

| Compound | inhibition |
| --- | --- |
| COc1ccc(OC)c(Nc2nc(-c3ccc(O)c(O)c3)cs2)c1 | 38.4% |
| Clc1ccc2c(c1)C1=C(C(c3ccncc3)O2)C(c2ccc(Br)cc2)n2ncnc2N1 (stereo unspecified) | 25.8% |
| COc1ccc(C(=O)NC(=S)NNC(=O)CCc2ccccc2)cc1 | 4.55% |
| Cc1ccc(-c2cn3cc(C)ccc3n2)cc1 | 81.3% (active) |
| COc1cc(OC)c2c(-c3cccc(-c4cccc(N)c4)c3)cc(=O)oc2c1 | 52.7% (active) |
| COc1ccc(C2=Nn3c(nnc3-c3ccccc3OC)SC2)cc1OC1CCCC1 | 73.4% (active) |
| COc1ccc(N=Cc2c(O)[nH]c3ccccc23)cc1OC | 47% (active) |
| COc1ccc(-c2nnc(SC(=O)N3c4ccccc4Sc4ccccc43)o2)cc1 | 31.4% |
| Cc1nc(N=C(N)N)nc2c(C)cccc12 | 53.1% (active) |
| CC[C@]1(C(=O)OC)[C@H]2C(=O)N(Cc3ccccc3)C(=O)[C@H]2[C@H]2CN=C(SCc3ccccc3)N21 | 70% (active) |
| CCn1cc(CN2CCC(C(=O)Nc3cccc(-c4cccc(Cl)c4)c3)CC2)c(C)n1 | 48% (active) |
| COc1cccc2sc(N(CCCN(C)C)C(=O)CCS(=O)(=O)c3ccccc3)nc12 | 48% (active) |
| O=C(Nc1nnc(-c2ccccc2F)s1)c1ccccc1F | -82.2% |
| COc1ccc(-c2cc(C3CCN(c4ncccc4[N+](=O)[O-])CC3)[nH]n2)cc1 | 24.6% |
| CC(C)(C)CC(C)(C)NCC(O)COCCOc1ccc(Br)cc1 (stereo unspecified) | 51.1% (active) |
| COc1ccc(C(=O)/C=C/c2cccnc2)c(OC)c1 | -4.6% |
| O=C(NCC1CCCO1)c1cc2c([nH]c3ccccc32)c(-c2ccc(F)cc2)n1 (stereo unspecified) | 61.5% (active) |
| Cc1c(CN2CCC(CO)(CCOc3ccccc3)CC2)[nH]c2ccc(Cl)cc12 | 75.5% (active) |
| COc1ccc(-c2cn[nH]c2-c2ccc(OC)cc2)cc1 | 63% (active) |

| Compound | inhibition |
| --- | --- |
| COc1ccc(C(=O)NC2CCCc3c2cnn3-c2cccc(C)c2C)c(OC)n1 (stereo unspecified) | 94.8% (active) |
| O=C(Nc1ccc(C(=O)N2CCOCC2)cc1)Nc1cccc(C(F)(F)F)c1 | 70.3% (active) |
| CC(=O)/C(=N\Nc1ccc(Cl)cc1Cl)Sc1cccc2cccnc12 | 63% (active) |
| CCOC(=O)c1cc(NC(=O)c2ccc(Cl)cc2)c(=O)oc1-c1ccccc1 | 35.2% |
| CCOc1ccc2nc(Cl)c(C3CC(c4ccccc4)=NN3C(=O)c3cccs3)cc2c1 (stereo unspecified) | 5.3% |
| CCCOc1ccccc1C1CC(=O)Nc2cc3c(cc21)OCO3 (stereo unspecified) | 61.9% (active) |
| COc1ccc(/C=C/C(=O)c2ccc(NS(=O)(=O)c3ccc(C)cc3)cc2)cc1O | 38.9% |
| Cc1cccc(-n2ncc(Cl)c(Cl)c2=O)c1 | 87.5% (active) |
| Cc1nc2ccccc2nc1N/N=C/c1ccc(O)cc1O | 61.6% (active) |
| COc1cc(/C=C2\Oc3ccc(C#Cc4ccc(O)cc4)cc3C2=O)cc(OC)c1 | 33.2% |
| OCCNc1nc(Nc2ccc(Cl)c(Cl)c2)nc2ccccc12 | 69.5% (active) |
| Cc1ccc(C(=O)NNC(=O)c2cc3cc4ccccc4nc3s2)cc1 | 26.1% |
| Cc1cccc(-c2oc3ccc(-c4ccc5c(c4)OCO5)cc3c2C#Cc2cncn2C)c1 | 30.1% |
| CC1=C(C)CC(C(=O)NNC(=O)c2ccccc2O)C(C(=O)O)C1 (stereo unspecified) | 38.8% |
| CC[C@]1(C(=O)OC)[C@H]2C(=O)N(Cc3ccccc3)C(=O)[C@H]2[C@H]2CN=C(SCc3ccc(C#N)cc3)N21 | 98.8% (active) |
| COc1ccc(Br)cc1C(=O)NC(=S)Nc1cc(-c2nc3ccccc3[nH]2)ccc1C | 16.8% |
| Cc1ccc(C)c(N2CCN(C(=O)CCCCCn3c(=S)[nH]c4ccc(N5CCOCC5)cc4c3=O)CC2)c1 | 43.1% (active) |
| Cc1ccc(C(=O)N/C(=C/c2ccc(-c3cccc([N+](=O)[O-])c3)o2)C(=O)NCCCN(C)C)cc1 | 49.5% (active) |
